Results on eight compounds are retold here after PubChem BioAssay (NCATS).

Several values for one entry are separate records, joined by “and”; a condition that tells them apart may be missing. Equal entries are not always repeated. Inconclusive results are not listed. Activity calls are given as the source filed them. Unless noted, the call rests on the fitted dose curve; in most records, active means well fitted curve in the direction sought with a large enough effect; inconclusive means small, poorly fitted or top-dose-only effect, or another doubt; inactive means no such curve, though single readings can be large; an effect the other way counts as inactive or inconclusive. Some results are limits rather than exact numbers.

Assay [1] can be described thus: Cell Viability - BJ (AID 421; calls by dose curve;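 further: potency means the concentration at half of the fitted maximal effect; cells exposed to compound for 40 hours at 37 °C before readout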). To be noted: BJ fibroblast viability, qHTS. An outline of the steps: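 Cytotoxicity in human BJ foreskin fibroblasts is scored as loss of cellular ATP after a 40-hour exposure, measured by luciferase luminescence. Controls are DMSO and 100 uM tamoxifen.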
Assay [2] is described as follows: Cell Viability - SK-N-SH (AID 435; calls by dose curve;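 further: potency means the concentration at half of the fitted maximal effect; compound exposure lasted 40 h at 37 °C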). Particulars: SK-N-SH neuroblastoma cell viability qHTS. An outline of the steps: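 Human neuroblastoma line, 40 h exposure at 37 °C, ATP quantified via luciferase luminescence; DMSO and 100 uM tamoxifen define 0 and 100% inhibition for AC50 fitting.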
A short description of assay [3]: Cell Viability - NIH 3T3 (AID 541).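 Further: plate controls were DMSO alone for no effect and tamoxifen positive control for full effect; nearly all actives have a fitted effect of over 25% in size.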 To be noted: NIH 3T3 cell viability, qHTS; activity change, negative = cytotoxicity: at 92.2 µM (top of the series). An outline of the steps:
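Mouse NIH 3T3 fibroblasts, 1000 cells/well, rested 5 hr at 37 °C, then exposed to compound for 40 hr at 37 °C in complete medium. Viability read as intracellular ATP by CellTiter-Glo luminescence; AC50 from Hill-equation fits of concentration-response data.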

A short description of assay [4]: Cellular Toxicity (caspase-3) Jurkat (AID 655).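 Further: cells exposed to compound for 16 h at 37 °C before reading.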 Particulars: Jurkat caspase-3 activation, luminescence, DMSO = 0%, tamoxifen = 100%; at 92.2 µM (top of the series). The gist of the method:
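qHTS in human Jurkat T-cell leukemia line: 16 hr compound treatment at 37 °C, caspase-3/7 activity measured by Caspase-Glo luminescence. AC50 derived from Hill equation.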

The nature of assay [5]: Cellular Toxicity (caspase-3) BJ (AID 658). To be noted: BJ fibroblasts, luminescence, normalized: DMSO 0%, staurosporine 100%; series mostly up to 91.7 µM. The gist of the method:
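Luminescent aminoluciferin-substrate cleavage reports caspase 3/7 activity in normal human BJ fibroblasts after 16 hr compound exposure at 37 °C. Normalized to DMSO (basal) and 10 uM staurosporine (100%); AC50 from Hill fit of concentration-response.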

Assay [6] can be described thus: Cellular Toxicity (caspase-3) H-4-II-E (AID 663).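 Further: cells exposed to compound for 16 hr before readout.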 To be noted: H-4-II-E rat hepatoma, scaled: DMSO 0%, 100 µM tamoxifen 100%; series mostly up to 92.2 µM. The gist of the method:
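Luminescence from caspase-cleaved aminoluciferin substrate, read 20 min after reagent addition, reports caspase 3/7 activation in rat H-4-II-E cells after 16 hr compound exposure. Normalized to DMSO (basal) and 100 uM tamoxifen (100%); AC50 from Hill fits.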

The nature of assay [7]: Cellular Toxicity (caspase-3) Hek293 (AID 664).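 Further: cells exposed to compound for 16 h at 37 °C before readout.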 Particulars: HEK293 caspase-3 activation, DMSO = 0%, 100 µM tamoxifen = 100%; series mostly up to 92.2 µM. An outline of the steps:
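HEK293 cells in complete medium treated 16 h at 37 °C, then Caspase-Glo 3/7 luminescence read after 20 min at room temperature. Normalized to DMSO and 100 uM tamoxifen; AC50 from Hill fit of concentration-response.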

Assay [8] can be described thus: Cellular Toxicity (caspase-3) N2a (AID 665).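 Further: compound exposure lasted 16 h at 37 °C before readout.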 To be noted: N2a cells, luminescence, normalized: DMSO 0%, 10 µM staurosporine 100%; at 92.2 µM (top of the series). The gist of the method: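 Mouse N2a neuroblastoma cells, 1500 per well, treated 16 h at 37 °C in complete medium; caspase-3/7 activity by Caspase-Glo luminescence after 1 h. Normalized to DMSO and 10 uM staurosporine; AC50 from Hill fits.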

Assay [9] is described as follows: Cell Viability - LYMP2-019 (AID 973).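 Further: cells exposed to compound for 24 h at 37 °C; 0% = DMSO alone and full effect = 92 µM tetraoctylammonium bromide; nearly all actives have a fitted effect of over 55% in size.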 To be noted: LYMP2-019 lymphoblastoid cell line viability; series mostly up to 92.2 µM. An outline of the steps: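 Human lymphoblastoid LYMP2-019 cells (2500/well) preincubated 5 h at 37 C, then treated 24 h at 37 C in complete medium. Viability by CellTiter-Glo ATP luminescence after 30 min at room temperature; AC50 from Hill fits.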

Assay [10] in a line: Cell Viability - LYMP2-021 (AID 974).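 Further: compound exposure lasts 24 hours at 37 °C; nearly all actives have a fitted effect of over 55% in size.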 Further: potency means the concentration at half of the fitted maximal effect. On activity change, negative = cytotoxicity: on the % scale 0 is the no-effect control and ±100 the full control effect. Particulars: LYMP2-021 lymphoblastoid cells viability; series mostly up to 92.2 µM. The gist of the method:
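Human lymphoblastoid LYMP2-021 cells, 2500/well in complete medium, treated 24 hours at 37 C. Intracellular ATP by CellTiter-Glo luminescence (30 min, RT); AC50 from Hill fits of concentration-response.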

A short description of assay [11]: qHTS assay for small molecule antagonists of peroxisome proliferator-activated receptor delta signaling (AID 588535; active means well fitted inhibition curve with a large enough effect in the signal ratio, with a control signal flat, not every such curve was filed as active; the % refers to the signal ratio;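 on max response: cells co-treated with a PPAR-delta agonist as stimulator during compound exposure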). Particulars: HEK293T PPARd-UAS-bla, beta-lactamase FRET ratio, 18 h; 460 nm channel. The gist of the method: (§1)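 Reporter: UAS-bla under PPAR-delta response element, HEK293T host. Medium: 2% charcoal/dextran FBS. Dosing: titration, 18 hrs, 37 C. Detection: CCF4, 2 hrs RT, 405 ex/460 and 530 em.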

Assay [12] addresses Peroxisome proliferator-activated receptor delta (Homo sapiens) (UniProt Q03181). The assay is described as above. To be noted: HEK293T PPARd-UAS-bla, beta-lactamase FRET ratio, 18 h; series mostly up to 76.7 µM. An outline of the steps:
as §1

Assay [13] in a line: qHTS assay for small molecule agonists of the antioxidant response element (ARE) signaling pathway (AID 651741; active means well fitted activation curve with a large enough effect in the signal ratio; the % refers to the signal ratio; further: % of control where 0% means no effect). Particulars: HepG2 ARE-bla reporter, beta-lactamase FRET ratio, 16 h; series mostly up to 96 µM. An outline of the steps: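 Compounds in DMSO are pinned onto HepG2 ARE-bla cells (2,000/well) that were preincubated 5 h; plates stay 16 h at 37 C, then beta-lactamase activity is detected with LiveBLAzer B/G substrate by fluorescence.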

The nature of assay [14]: Cellular Toxicity (caspase-3) SK-N-SH (AID 661). Particulars: SK-N-SH caspase-3 activation, qHTS, DMSO as zero, staurosporine as full; series mostly up to 91.7 µM. An outline of the steps:
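Human SK-N-SH neuroblastoma cells, 1500/well, were exposed to compounds for 16 hours at 37 °C. Caspase-Glo 3/7 luminescence was normalized to DMSO (basal) and 10 uM staurosporine (100%), and AC50 came from a Hill fit.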

Assay [15] is described as follows: Cellular Toxicity (caspase-3) Renal Proximal Tubule (AID 667).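 Further: cells exposed to compound for 16 hours at 37 °C before detection.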 Particulars: renal proximal tubule cells; at 91.7 µM (top of the series), primary cells freshly taken from rat, solvent-only wells 0%, staurosporine 100% unless noted. The gist of the method:
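Caspase-Glo 3/7 read-out, rat primary kidney proximal tubule cells. Compound exposure 16 h, 37 °C; detection after 1 h at RT. Activity scaled to DMSO and 10 uM staurosporine.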

The target in assay [16] is Bile acid receptor (Homo sapiens) (UniProt Q96RI1). Kind of assay: qHTS assay for small molecule antagonists of farnesoid X receptor signaling (AID 588526; calls by dose curve; further: on the % scale 0 is the no-effect control and ±100 the full control effect). Particulars: HEK293T FXR-UAS-bla, beta-lactamase ratio, antagonist mode; series mostly up to 76.7 µM. The gist of the method: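 Concentration-response titrations were fitted to the Hill equation for half-maximal inhibition and maximal response, with data normalised to 50 uM chenodeoxycholic acid and DMSO control wells. Cells: FXR-UAS-bla HEK293T, dialyzed FBS.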

Assay [17] concerns the target Peroxisome proliferator-activated receptor gamma (Homo sapiens) (UniProt P37231). Nature of the assay: qHTS assay for small molecule antagonists of peroxisome proliferator-activated receptor gamma signaling (AID 588537; active means well fitted inhibition curve with a large enough effect in the signal ratio, with a control signal flat, not every such curve was filed as active; the % refers to the signal ratio;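 further: reporter cells co-stimulated with 50 nM rosiglitazone agonist during compound treatment; % of control where 0% means no effect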). Particulars: HEK293 PPARg-UAS-bla, beta-lactamase ratio, antagonist mode; series mostly up to 76.8 µM. An outline of the steps:
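We seeded GeneBLAzer HEK293 reporter cells at 3000 per well, allowed 6-6.5 h attachment at 37 C, then co-treated with test compound titrations and 50 nM rosiglitazone overnight (16 h). Inhibition was quantified from 460/530 nm emission ratios.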

Assay [18] concerns the target Vitamin D3 receptor (Homo sapiens) (UniProt P11473). Nature of the assay: qHTS assay for small molecule antagonists of vitamin D receptor signaling (AID 588541; calls by dose curve;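 further: receptor activated by calcitriol during compound treatment; on the % scale 0 is the no-effect control and ±100 the full control effect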). Particulars: HEK293T VDR-UAS-bla, beta-lactamase ratio, antagonist mode; series mostly up to 76.7 µM. An outline of the steps: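 VDR-UAS-bla HEK293T cells (2000/well, 2% charcoal-stripped FBS) were treated with titrated compounds plus 1-alpha,25-dihydroxyvitamin D3 (50 nM or 3 nM final) for 16 h at 37 C. CCF4 beta-lactamase fluorescence was read; Hill fits gave IC50.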

The target is the same in assay [19]. Kind of assay: qHTS assay for small molecule agonists of vitamin D receptor signaling (AID 588543; calls by dose curve;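 further: 0% = DMSO basal and 100% = reference agonist control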). To be noted: HEK293T VDR-UAS-bla, beta-lactamase ratio, 16 h; series mostly up to 76.8 µM. The gist of the method:
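Measured: β-lactamase reporter activity (CCF4, 405 nm excitation, 460/530 nm emission) in HEK293T VDR-UAS-bla cells after 16 h compound exposure at 37 °C. Normalization against 50 nM 1α,25-dihydroxyvitamin D3 and DMSO; Hill-fit EC50.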

Assay [20] can be described thus: MultiTox-Fluor Cytotoxicity Assay - LYMP1-001 - Dead Cells (AID 946).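 Further: 0% = DMSO and 100% = tetraoctylammonium bromide.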 To be noted: LYMP1-001 lymphoblastoid cells, dead-cell protease fluorescence; series mostly up to 92.2 µM. An outline of the steps: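 Seed 2500 LYMP1-001 cells/well, incubate 5 hr at 37 C; add compound, 16 hr at 37 C; add MultiTox-Fluor reagent, 60 min RT; read dead-cell fluorescence Ex/Em=485/520. Normalize to DMSO and 15 uM tetraoctylammonium bromide.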

Vitamin D3 receptor (Homo sapiens), sequence (P11473 whole entry, looked up): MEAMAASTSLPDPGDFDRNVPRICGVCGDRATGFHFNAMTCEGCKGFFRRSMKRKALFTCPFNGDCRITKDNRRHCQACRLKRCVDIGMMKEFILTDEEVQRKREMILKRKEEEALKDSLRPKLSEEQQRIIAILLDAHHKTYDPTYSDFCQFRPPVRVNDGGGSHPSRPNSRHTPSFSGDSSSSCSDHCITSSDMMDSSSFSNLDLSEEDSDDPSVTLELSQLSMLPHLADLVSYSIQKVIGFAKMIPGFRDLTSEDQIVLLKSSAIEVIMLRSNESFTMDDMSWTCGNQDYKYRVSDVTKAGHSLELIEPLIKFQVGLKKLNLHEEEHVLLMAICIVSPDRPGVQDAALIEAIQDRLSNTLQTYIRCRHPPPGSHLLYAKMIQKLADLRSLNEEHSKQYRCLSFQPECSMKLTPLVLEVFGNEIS
Bile acid receptor (Homo sapiens), sequence (Q96RI1 whole entry, looked up): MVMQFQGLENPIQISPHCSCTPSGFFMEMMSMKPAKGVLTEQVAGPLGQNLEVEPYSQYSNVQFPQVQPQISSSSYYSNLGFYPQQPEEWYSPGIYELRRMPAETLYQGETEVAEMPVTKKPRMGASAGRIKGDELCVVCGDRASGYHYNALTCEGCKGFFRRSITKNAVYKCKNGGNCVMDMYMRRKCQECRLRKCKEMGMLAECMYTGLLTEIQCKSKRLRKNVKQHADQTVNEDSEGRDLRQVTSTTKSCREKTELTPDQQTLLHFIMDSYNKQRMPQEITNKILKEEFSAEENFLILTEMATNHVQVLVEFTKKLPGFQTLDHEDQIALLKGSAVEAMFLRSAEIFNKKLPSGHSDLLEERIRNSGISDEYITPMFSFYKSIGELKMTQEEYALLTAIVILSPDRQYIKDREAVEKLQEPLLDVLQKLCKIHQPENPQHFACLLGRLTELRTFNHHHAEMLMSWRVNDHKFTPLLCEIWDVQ
Peroxisome proliferator-activated receptor delta (Homo sapiens), sequence (Q03181 whole entry, looked up): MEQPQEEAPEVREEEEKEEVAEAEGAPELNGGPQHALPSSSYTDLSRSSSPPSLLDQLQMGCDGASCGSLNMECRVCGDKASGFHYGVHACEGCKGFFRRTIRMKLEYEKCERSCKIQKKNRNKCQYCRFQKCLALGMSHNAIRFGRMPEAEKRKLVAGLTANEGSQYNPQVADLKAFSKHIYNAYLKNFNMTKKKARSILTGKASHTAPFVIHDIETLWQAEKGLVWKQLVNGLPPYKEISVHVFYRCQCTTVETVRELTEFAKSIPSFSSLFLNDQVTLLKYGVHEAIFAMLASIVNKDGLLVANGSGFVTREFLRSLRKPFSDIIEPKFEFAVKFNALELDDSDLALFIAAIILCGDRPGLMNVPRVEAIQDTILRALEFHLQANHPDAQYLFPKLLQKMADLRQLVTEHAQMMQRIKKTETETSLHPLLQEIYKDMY
Peroxisome proliferator-activated receptor gamma (Homo sapiens), sequence (P37231 whole entry, looked up): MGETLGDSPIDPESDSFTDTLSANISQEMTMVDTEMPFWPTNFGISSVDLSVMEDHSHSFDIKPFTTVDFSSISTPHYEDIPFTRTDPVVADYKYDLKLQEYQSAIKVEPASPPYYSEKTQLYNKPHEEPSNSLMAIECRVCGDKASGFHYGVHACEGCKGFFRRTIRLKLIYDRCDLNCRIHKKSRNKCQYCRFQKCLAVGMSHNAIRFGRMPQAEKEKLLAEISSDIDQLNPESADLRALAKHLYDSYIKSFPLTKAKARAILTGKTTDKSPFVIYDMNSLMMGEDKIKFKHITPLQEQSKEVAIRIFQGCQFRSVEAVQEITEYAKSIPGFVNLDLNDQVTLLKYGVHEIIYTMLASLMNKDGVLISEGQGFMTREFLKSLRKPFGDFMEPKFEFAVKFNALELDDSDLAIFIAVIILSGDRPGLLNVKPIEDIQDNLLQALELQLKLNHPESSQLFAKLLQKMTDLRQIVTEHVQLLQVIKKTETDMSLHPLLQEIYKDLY

For the compound `Cc1ccccc1N`, the Potency in assay [1] and in [2] was > 92 µM (inactive) each time. For the same compound, in assay [3], the activity change, negative = cytotoxicity is -25.3% (inactive) and -5.05% (inactive). The caspase-3 activation in [4] is 11.5% (inactive) and 2.29% (inactive); in [8], -5.28% (inactive) and -1.86% (inactive). In addition, the compound was called inactive in assay [5], in [6] and in [7]. Also, the Potency entry in assay [9], in assay [10], in assay [12] and in assay [13] was “inactive” each time. Moreover, in [11], the max response turned out to be 7.62%.

With `Oc1ccc(Cl)cc1Cl`, the Potency in assay [1] and in assay [2] was > 92 µM (inactive) in each case. In addition, the activity change, negative = cytotoxicity in assay [3] was -8.01% (inactive). Further, the outcome in assay [5], in [14], in assay [7], in assay [16], in [18] and in assay [19] was inactive. The caspase-3 activation in [8] was -0.627% (inactive); in [15], -2.5% (inactive). For the same compound, the Potency entry in [9], in assay [12], in assay [17] and in assay [13] was “inactive” each time. The max response in assay [11] worked out at 0.988%.

As to `c1nc[nH]n1`, the Potency in assay [1] and in [2] was > 92 µM (inactive) throughout. Besides, the activity change, negative = cytotoxicity in assay [3] is -5.84% (inactive). The call in assay [5], in assay [14], in assay [7], in assay [16], in assay [18] and in [19] was inactive. The Potency result in assay [20] and in assay [12] was “inactive” each time. Also, the max response in assay [11] was -9.48%.

Regarding `Clc1cccc(C(Cl)(Cl)Cl)n1`, the Potency in assay [1] and in assay [2] was > 92 µM (inactive) in each case. Further, the activity change, negative = cytotoxicity in assay [3] was -0.893% (inactive). Also, the compound was called inactive in [5], in assay [14], in assay [6], in assay [7] and in assay [16]. In addition, the caspase-3 activation in assay [8] was -0.536% (inactive). For the same compound, the Potency entry in [17] and in [13] was “inactive” throughout.

As to `ClC(Cl)=C(Cl)C(Cl)=C(Cl)Cl`, in assay [1], the Potency is > 92 µM (inactive). Besides, the activity change, negative = cytotoxicity in [3] was -27.5% (inactive). Moreover, the call in assay [14], in assay [6] and in assay [7] was inactive. The caspase-3 activation in [8] was -2.34% (inactive); in [15], 5.5% (inactive). Besides, the Potency result in assay [9], in [12] and in [13] was “inactive” each time. Further, the max response in [11] was -24.7% and -5.61%.

For the compound `O=[N+]([O-])c1cccc2ccccc12`, the Potency in assay [1] is > 92 µM (inactive). Further, the activity change, negative = cytotoxicity in assay [3] was 3.57% (inactive). In addition, the compound was called inactive in assay [6]. Moreover, the Potency result in assay [10], in [12] and in assay [17] was “inactive” throughout. Besides, in [11], the max response was -7.08% and 18.1%.

As to `ClC(Cl)(Cl)c1ccccc1`, the Potency in assay [2] is > 92 µM (inactive). Moreover, the activity change, negative = cytotoxicity in assay [3] is -19.1% (inactive) and -4.39% (inactive). The compound was classed as inactive in assay [6], in assay [16], in assay [18] and in assay [19]. The caspase-3 activation in assay [8] was -0.73% (inactive) and -1.88% (inactive); in [15] it was -4.62% (inactive) and -2.75% (inactive). In addition, the Potency entry in assay [10], in assay [12] and in assay [13] was “inactive” each time. For the same compound, in [11], the max response was 32% and 10.5%.

In the case of `CC(C)(OO)c1ccccc1`, the results for the Potency in assay [2] and in assay [10] were > 92 µM (inactive) and 50.1 µM (active), respectively. Also, the activity change, negative = cytotoxicity in assay [3] was -123% (active). In addition, the caspase-3 activation is -2.32% (inactive) in assay [4] and -7.39% (inactive) in assay [15]. For the same compound, the call in assay [5], in assay [14], in assay [6], in [7], in assay [16] and in [18] was inactive. In addition, the result in assay [19] was inactive. Also, the Potency entry in assay [20], in [12], in assay [17] and in [13] was “inactive” each time. In addition, the max response in assay [11] was -33%.
